This test relates to lanierone-responsive B-neuron OSN class (ItypOR36). Briefly: net action potential response of lanierone B-neuron (blank-subtracted) (spikes/s (Hz)); higher = stronger excitation. The settings on record: 10 µg on filter paper, neuron: B neuron (small spike amplitude). The procedure:
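Single sensillum recordings from antennal olfactory sensilla of live adult Ips typographus. Each compound was 10 µg in paraffin oil, delivered as a 0.5 s puff. Net response = spikes in the first 0.5 s of response minus the 0.5 s pre-stimulus count, doubled to give Hz, with blank response subtracted. Values are for the small-spike lanierone-responsive B-neuron (putatively expressing ItypOR36), recorded in sensilla co-housing the A-neuron class; N = 1-4, averaged.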

[1] abbreviates: co-localized A-neuron class: (4S)-cis-verbenol.
Where [2] appears, read: co-localized A-neuron class: (5S,7S)-trans-conophthorin.
[3] abbreviates: co-localized A-neuron class: (+)-isopinocamphone.
The mark [4] stands for this setting: co-localized A-neuron class: (+)-trans-4-thujanol.
Setting [5] is: co-localized A-neuron class: ipsdienol.
Where [6] appears, read: co-localized A-neuron class: myrcene.
Setting [7] is: co-localized A-neuron class: p-cymene.

± gives the standard deviation of the averaged measurements.

For `C=Cc1ccccc1` [Styrene], the “net action potential response” value is -6 ± 8.7 under setting [1]; -1.33 ± 1.1 under setting [2]; -4.67 ± 4.6 under setting [3]; -0.5 ± 6.6 under setting [4]; -1.33 ± 4.6 under setting [5]; 4 under setting [6]. The “net action potential response” value under setting [7] is -6 ± 2.8.
For the compound `Cc1ccc(C(C)C)cc1` [p-Cymene], the “net action potential response” value under setting [1] is -3.33 ± 3.1; the “net action potential response” value under setting [2] was determined as 0.5 ± 2.5; the “net action potential response” value under setting [3] was -2 ± 3.5; the “net action potential response” value under setting [4] is -1.5 ± 4.4; the “net action potential response” value under setting [5] was -1.33 ± 5; the “net action potential response” value under setting [6] came to 4. Besides, under setting [7], the “net action potential response” value was -3.33 ± 5.8.
With `C[C@@H]1C(=O)C[C@H]2C[C@@H]1C2(C)C` [(+)-Isopinocamphone], the “net action potential response” value was -0.667 ± 17 under setting [1]; 1.33 ± 5 under setting [2]; -5.33 ± 3.1 under setting [3]; 1 ± 2.6 under setting [4]; -2 ± 2 under setting [5]; -2 under setting [6]. Besides, the “net action potential response” value under setting [7] is -0.667 ± 3.1.
As for `CC1=CCC(=C(C)C)CC1` [Terpinolene], the “net action potential response” value under setting [1] is 4.67 ± 6.4; the “net action potential response” value under setting [2] was 2 ± 2; the “net action potential response” value under setting [3] was -4 ± 2; the “net action potential response” value under setting [4] was -3 ± 3.8; the “net action potential response” value under setting [5] came to 2 ± 5.3; the “net action potential response” value under setting [6] is -8. Moreover, under setting [7], the “net action potential response” value turned out to be 0.667 ± 2.3.
Take `C=C(C)[C@@H]1CC=C(C)CC1` [(-)-Limonene]: the “net action potential response” value under setting [1] was -1.33 ± 5.8; the “net action potential response” value under setting [2] was -2.67 ± 3.1; the “net action potential response” value under setting [3] is -0.667 ± 2.3; the “net action potential response” value under setting [4] is 2.5 ± 5.3; the “net action potential response” value under setting [5] is 1.33 ± 4.6; the “net action potential response” value under setting [6] is -8. Under setting [7], the “net action potential response” value is -1.33 ± 4.2.
Take `C=C1[C@@H]2CC[C@@H](C2)C1(C)C` (racemic) [(±)-Camphene]: the “net action potential response” value was -3.33 ± 8.3 under setting [1]; 0 ± 2 under setting [2]; -3.33 ± 1.1 under setting [3]; 0 ± 3.6 under setting [4]; 3.33 ± 2.3 under setting [5]; -4 under setting [6]. The “net action potential response” value under setting [7] is 0.
